# Compounds with a hit are over-represented: about 6.5% of the library has one in this group of screens.
# VACV Venus inh – inhibitors of vaccinia virus (Venus reporter) | Potency, µM (highest dose often 36.5 µM), for inactives: top-dose activity change, negative = inhibition, usual class: inhibitors | Vaccinia virus Venus reporter expression, fluorescence | 330,000 tested, 0.46% active | AID 720580; calls by dose curve; tested in A549 cells; further: potency means the concentration at half of the fitted maximal effect; nearly all actives have a fitted effect of over 30% in size
# VACV mCherry inh – inhibitors of vaccinia virus infection (mCherry reporter signal). Vaccinia virus mCherry reporter infection, fluorescence. AID 720579. 310,000 tested, 0.63% active. Potency, µM (highest dose often 36.5 µM), for the others: at the top dose activity change, negative = inhibition, usual class: inhibitors; calls by dose curve; tested in A549 cells; further: potency means the concentration at half of the fitted maximal effect; nearly all actives have a fitted effect of over 35% in size
# Marburg entry inh – Marburg virus entry inhibition; Marburg virus pseudotyped entry inhibition, cell reporter; Potency, µM (highest dose often 37.8 µM), for inactives: top-dose activity change, negative = inhibition, most hits filed as inhibitors; 300,000 tested, 1.8% active; calls by dose curve; tested in HEK293 cells; further: potency means the concentration at half of the fitted maximal effect
# FMDV antiviral – foot and mouth disease virus antiviral activity. FMDV antiviral cell-based qHTS. Potency, µM (doses to about 57.9 µM), for the others: at the top dose activity change, negative = inhibition, hits mostly inhibitors. 410,000 tested, 1.2% active; calls by dose curve; tested in HEK293T cells; further: read-out not given here; potency means the concentration at half of the fitted maximal effect; nearly all actives have a fitted effect of over 45% in size
# HCMV antiviral – inhibitors of human cytomegalovirus. HFF cells, HCMV-luciferase reporter, 72 h; hits give low values. activity change, negative = inhibition, % at 57.5 µM. 410,000 tested, 4.5% active. AID 1259415; in the data active means activity change below about -60%; inconclusive means no clear call, values can overlap the other calls; inactive means above about -39%
#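 Luciferase read-out from HCMV-luciferase-infected HFFs (MOI 1 PFU/cell) 72 h post infection at 37C; compounds added after 16 h cell attachment; activity normalized between buffer-only basal and Salinomycin (10uM) inhibitor controls.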
# Lassa entry inh – inhibitors of Lassa virus binding or cell entry. Lassa virus pseudotype entry inhibition, cell reporter. 300,000 tested, 1.2% active. Potency, µM (doses to about 37.9 µM), inactives show top-dose activity change, negative = inhibition, usual class: inhibitors; calls by dose curve; tested in HEK293 cells; further: potency means the concentration at half of the fitted maximal effect; nearly all actives have a fitted effect of over 50% in size
# Starred values were filed as active, the others as inactive; i = inactive; ? = inconclusive; . = no result given; [ ] = remark or other dose. On the % scale 0 is the no-effect control and ±100 the full control effect.
SMILES,VACV Venus inh,VACV mCherry inh,Marburg entry inh,FMDV antiviral,HCMV antiviral,Lassa entry inh
Cc1cccc(CN2CCc3nnc(C(C)NC(=O)C4CCOCC4)n3CC2)c1 (configuration not stated),-5.6%,-9.5%,.,-18.3%,.,.
CN(C)c1ccc(CNC(=O)c2cc3cc(S(=O)(=O)N4CCCCC4)ccc3n2C)cc1,-14.1%,-18.9%,.,-16.0%,-21.9,10µM*
CCOC(=O)N1CCN(C(=O)CN(Cc2ccc(Cl)cc2)S(=O)(=O)c2ccc(C)cc2)CC1,.,.,-22.6%,?,-38.0,8.2µM*
NC(N)=NN=C1CCC(c2ccccc2)CC1 (configuration not stated),-6.0%,-26.7%,14.1%[46.1 µM],7.08µM*,-19.1,-8.0%[46.1 µM]
CCOc1ccc(CN2C(=O)c3ccccc3Sc3ccc(C(=O)NCc4ccc(C)cc4)cc32)cc1,-19.5%,-20.2%,10µM*,-6.4%,-5.2,?
CCOC(=O)C1=CN(CC)S(=O)(=O)NC1c1ccccc1 (configuration not stated),-6.3%,-28.7%,.,0.0%,-82.3*,.
O=C(Nc1nccs1)c1sc2cc(Cl)ccc2c1Cl,-15.4%,-12.5%,?,36.2%,93.1,?
CC(C)c1ccc(CN2C(=O)C(n3ccc4ccccc43)c3cc(F)ccc32)cc1 (configuration not stated),.,.,.,.,2.5,.
Cc1cc(C)nc(N/C=C(\C#N)C(=O)c2cccc(CSc3ccccc3)c2)n1,-6.9%,-7.6%,.,.,.,.
CC1CC(C)(C)CC2(C1)NC(=O)N(CC(=O)N1CCN(Cc3ccc(C#N)cc3)CC1)C2=O (configuration not stated),-25.0%,?,?,?,-84.2*,?
CCOc1ccccc1-n1c(CN2CCN(C(=O)c3ccco3)CC2)nc2ccccc2c1=O,.,.,-5.0%,-29.9%,-105.4*,6.7%
COc1ccc(CCNC(=O)c2nnn(-c3ccccc3OC)c2N)cc1OC,-14.6%,-16.4%,-15.6%,-19.1%,29.0,14.7%
COc1ccc(-c2noc(CCC(=O)Nc3ccccc3Cl)n2)cc1OC,-9.5%,-8.5%,14.3%[46.1 µM],-26.3%,-16.6,-2.6%[46.1 µM]
COc1cccc(C(=O)Oc2c(Br)cc(Br)cc2/C=N/NC(=O)c2cc(C)[nH]n2)c1,?,?,.,-8.4%,-96.8*,.
Cc1ccc(-c2cc(C(=O)N3CCC(C)CC3)c3ccccc3n2)cc1,.,.,.,26.7%,-71.5*,.
Cc1ccccc1S(=O)(=O)N1CCN(c2nc(-c3cccs3)nc3ccccc23)CC1,-18.2%,i,.,.,.,.
CCN(CC)S(=O)(=O)c1ccc2c(c1)c(=O)c(C(=O)NCCOC)cn2C,.,.,-8.1%,0.9%,13.8,-0.8%
Cc1csc(NC(=O)/C=C/c2ccc3c(c2)OCO3)n1,-26.4%,-12.7%,4.47µM*,-51.0%,8.5,?
COc1ccc(-n2ccn(Cc3ccccc3C)c(=O)c2=O)cc1,0.0%,-9.3%,.,3.0%,-21.6,-8.4%[46.1 µM]
Cc1ccc(C2=NN(CC(=O)NC(C)c3ccccc3)C(=O)CC2)cc1 (configuration not stated),-10.6%,-12.3%,.,4.0%,-1.6,14.0%[46.1 µM]
Cc1ccc(NC(=O)C2CCN(S(=O)(=O)c3c(C)noc3/C=C/c3ccco3)CC2)nc1,-12.8%,-10.8%,?,35.5µM*,-93.6*,?
O=C(/C=C/c1ccccc1[N+](=O)[O-])N1CCCCC1,.,.,4.3%,-14.2%,31.2,1.6%
COc1ccc(C2C(C#N)=C(N)Oc3cc(N)ccc32)cc1 (configuration not stated),.,.,.,8.6%,-12.1,.
CCN(c1cc(C)cc(C)c1)S(=O)(=O)c1nnc(NC(=O)C(C)(C)C)s1,.,.,.,-29.0%,-67.2*,.
O=C(NCC(c1ccco1)N1CCc2ccccc2C1)c1ccc(Cl)c([N+](=O)[O-])c1 (configuration not stated),-7.7%,i,-3.5%,0.0%,-10.5,?
SMILES,VACV Venus inh,VACV mCherry inh,Marburg entry inh,FMDV antiviral,HCMV antiviral,Lassa entry inh
Cc1ccc(/C=C2\SC(=S)N(CCCC(=O)NNC(=O)c3ccccc3O)C2=O)cc1,.,.,.,8.91µM*,-92.7*,.
O=C(OCc1ccccc1)N(CCCCN(CCCNCc1ccccc1)C(=O)OCc1ccccc1)CCCNCc1ccccc1,?,?,?,?,-97.4*,?
COCCCNC(=O)C[C@H]1C[C@H](C(=O)N2CCCCC2)[C@@]2(CCc3ccccc3)c3[nH]c4cc(-c5ccco5)ccc4c3CCN2C1=O,?,-25.9%,.,-15.1%,-27.7,.
CSc1cccc(NC(=O)c2ccc(CN3CCc4ccccc4C3)cc2)c1,?,-19.0%,?,?,-60.6*,?
Cc1cccc(CSc2ncc(Cl)c(C(=O)Nc3sc4c(c3C#N)CCCC4)n2)c1,3.8%,-6.2%,29.2%[46.1 µM],7.9%,13.4,2.3%[46.1 µM]
COc1ccc(C(NC(=O)COc2ccc(C#N)cc2)c2ccc(OC)cc2)cc1,5.6%,32.6%,.,.,.,.
CCCCCCN1CCN(C2CN(Cc3ccc(C)cc3)S(=O)(=O)C2)CC1 (configuration not stated),-3.7%,3.5%,.,-22.4%,-7.1,6.28µM*
Cc1ccc(C)c(S(=O)(=O)N2CCC(c3nc4c(nnn4Cc4ccc(F)cc4)c(=O)[nH]3)CC2)c1,-22.4%,.,-24.6%,-22.8%,-2.1,?
Cc1cc(C)c(NC(=O)c2cc(CN3CCOCC3)on2)c(C)c1,-4.1%,0.4%,.,-3.8%,-4.9,-4.5%[46.1 µM]
C[C@@H](NC(=O)c1[nH]cnc1C(=O)Nc1cccc(Cl)c1)c1ccccc1,-24.7%,-2.7%,.,0.0%,-78.6*,.
[N-]=[N+]=Nc1nc2c(N)ncnc2n1C1OC(CO)C(O)C1O (configuration not stated),12.6µM*,8.91µM*,.,-28.8%,.,.
NC(N)=Nc1nc2cc([N+](=O)[O-])ccc2o1,.,.,.,28.2%,-70.8*,.
COc1ccc(OC)c(NC(=O)Cn2ncc3c2-c2ccccc2OC3)c1,-3.2%,-18.9%,7.4%[46.1 µM],-13.4%,-3.0,.
COc1ccc(C=O)cc1COc1ccccc1F,-19.8%,-2.8%,?,?,-34.4,?
Cc1ccc(NC(=O)Cn2c(=O)n(CCC(=O)N3CCc4ccccc4C3)c(=O)c3ccccc32)c(C)c1,-13.6%,-15.0%,-2.6%[46.1 µM],-8.8%,-65.5*,-21.8%[46.1 µM]
Cc1ccccc1NC(=O)c1ccc(N(Cc2ccccc2)S(C)(=O)=O)cc1,-7.3%,0.6%,.,-2.0%,?,-20.6%[46.1 µM]
CCC(=O)N1CCCc2cc(S(=O)(=O)N3CCC(C(=O)NC4CCC(C)CC4)CC3)ccc21 (configuration not stated),-19.7%,-5.0%,.,-19.5%,2.9,-28.5%[46.1 µM]
COc1ccccc1-c1cc(C(F)(F)F)nc(S(=O)(=O)CCCC(=O)Nc2ccccc2F)n1,-14.5%[7.34 µM],-22.6%[7.34 µM],?,?,-102.5*,?
C[C@H](CO)N1C[C@H](C)[C@@H](CN(C)S(=O)(=O)c2cccs2)Oc2ccc(NC(=O)Nc3ccccc3)cc2C1=O,-12.7%,-8.0%,.,-20.5%,-65.0*,.
Cc1oc(-c2ccc(C(=O)N(C)Cc3ccccc3)cc2)nc1CN1CCc2ccccc21,-25.3%,-27.0%,.,?,?,-4.0%[46.1 µM]
Fc1ccc(C(NCCc2ccc(Cl)cc2)c2nnc(-c3ccccc3Cl)o2)cc1 (configuration not stated),-4.9%,-2.6%,?,2.1%,12.0,-23.7%[46.1 µM]
Cc1ccccc1-c1nnc(SCC(=O)Nc2cccnc2Cl)o1,-12.0%,-16.0%,?,44.0%,47.7,2µM*
COc1ccc(C(=O)NCC(c2ccc3c(c2)OCO3)N2CCOCC2)cc1OC (configuration not stated),-9.4%,-5.0%,.,-21.1%,11.9,?
CC(/C=N/Nc1nc(C)cc(=O)[nH]1)=C\c1ccccc1,.,.,.,5.4%,-13.4,.
CCOC(=O)/C=C/[C@@H](CCCCOCc1ccccc1)NC(=O)C(F)(F)F,.,.,.,.,-7.4,.

# Compound activity: PubChem, National Center for Advancing Translational Sciences (NCATS)
